Compounds with a hit are over-represented: about 4% of the library has one in this group of screens.
HIF-2a block = blocks HIF-2a reporter activity; inhibition, % at 18.8 µM; 786-0 RCC cells HIF-2a reporter, luciferase luminescence, overnight; 360,000 tested, 0.72% active;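 active means inhibition of the luminescence signal of 40% or more relative to plate controls, in a single-dose primary screen at 18.75 µM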
CF NFkB block = blocks PAF-induced NF-kB reporter in cystic fibrosis cells; KKLEB NF-kB-GFP reporter, GFP fluorescence overnight; 360,000 tested, 0.86% active; inhibition, % at 5 µM;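 active means at least 50% inhibition at 5 µM, scaled per plate between neutral and stimulator controls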;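 further: PAF is a Pseudomonas aeruginosa culture filtrate used as stimulus; plate controls were PAF-stimulated DMSO wells for no effect and unstimulated DMSO wells for full effect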
Peg3 promoter = Peg3 promoter activity inhibition. HeLa PEG-Prom luciferase reporter, luminescence, overnight. inhibition, % at 20 µM. 360,000 tested, 1.7% active. AID 588405;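 active means inhibition of at least 50% at 20 µM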
TROY signal inh = blocks TROY-dependent signaling in reporter cells; 360,000 tested, 0.98% active; AID 1347056; Q293 LMP1-TROYcd NF-kB luciferase reporter, 4 h; inhibition, % at 10 µM;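 active means compounds whose plate-normalised and pattern-corrected inhibition of the luciferase reporter signal at the single screening dose is 50% or more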
TWEAK Fn14 block = TWEAK-Fn14 signaling inhibition; TWEAK-stimulated Fn14 reporter cells, luciferase luminescence, 8 h; inhibition, % at 10 µM; 360,000 tested, 2% active; AID 1159606; in the data active means inhibition above about 50%
KKLEB tox = reduces viability of KKLEB cystic fibrosis airway cells; KKLEB CF airway cells viability, ATPlite luminescence, overnight; stronger effect = lower value; cells stimulated with P. aeruginosa culture filtrate; activity change (cytotoxicity), % at 5 µM; 360,000 tested, 0.36% active; AID 602141;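 active means corrected activity change at or below -50% at 5 µM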
Active calls of the source: *; ! = not active in a repeat.

How did OC(COc1ccc2cc(Br)ccc2c1)CN1CCCC1 (stereo not given) do in these assays?
HIF-2a block: -75; CF NFkB block: 15; Peg3 promoter: -10; TROY signal inh: 55*; TWEAK Fn14 block: 51*; KKLEB tox: -14

How did COc1ccc(-c2nn3c(-c4ccccc4)nnc3s2)cc1 do in these assays?
HIF-2a block: -107; CF NFkB block: -40; Peg3 promoter: -25; TROY signal inh: -38; TWEAK Fn14 block: -16; KKLEB tox: -1

Results for O=C1/C(=C/c2cccnc2)SC(=S)N1C1CCS(=O)(=O)C1 (stereo not given) ?
HIF-2a block: 53*; CF NFkB block: 72*; Peg3 promoter: 28; TROY signal inh: 17; TWEAK Fn14 block: 65*; KKLEB tox: -13

What do the screens show for `CC(=O)Nc1cccc(NC(=O)CSc2ncc(C(=O)Nc3ccc(F)cc3)c(=O)n2C)c1`?
HIF-2a block: -14; CF NFkB block: 8; Peg3 promoter: -19; TROY signal inh: 13; TWEAK Fn14 block: 11; KKLEB tox: -6

What do the screens show for `COc1cc(CNCCNCC(C)O)ccc1OCc1ccc(Cl)nc1` (stereo not given)?
HIF-2a block: -7; CF NFkB block: -12; Peg3 promoter: -31; TROY signal inh: -41; TWEAK Fn14 block: 24; KKLEB tox: 10

Results for Cc1ccnc(NC(=O)/C=C/c2ccccc2Cl)c1 ?
HIF-2a block: -61; CF NFkB block: 3; Peg3 promoter: -48; TROY signal inh: 38; TWEAK Fn14 block: 64*; KKLEB tox: -18

Results for Cc1nc(Nc2ccc(C(=O)O)cc2)sc1-c1ccccc1 ?
HIF-2a block: -30; CF NFkB block: 25; Peg3 promoter: 11; TROY signal inh: 56*; TWEAK Fn14 block: 93*; KKLEB tox: 6

How did O=C1C(=Cc2ccccn2)CCc2ccccc21 do in these assays?
HIF-2a block: -77; CF NFkB block: 61*; Peg3 promoter: -72; TROY signal inh: -25; TWEAK Fn14 block: 54*; KKLEB tox: -5

Results for Cn1c2ccccc2c(=O)c2ccc(C#CC3(N)CCCCC3)cc21 ?
HIF-2a block: -100; CF NFkB block: -7; Peg3 promoter: 52*; TROY signal inh: 62*; TWEAK Fn14 block: 34; KKLEB tox: -20

What do the screens show for `O=S(=O)(Nc1nnc(-c2ccccc2)s1)c1ccc(Cl)cc1`?
HIF-2a block: -31; CF NFkB block: -7; Peg3 promoter: -11; TROY signal inh: -2; TWEAK Fn14 block: -23; KKLEB tox: 6

How did Cc1cc(N2CCC(C)CC2)n2nc(C)c(-c3ccccc3)c2n1 do in these assays?
HIF-2a block: -92; CF NFkB block: -10; Peg3 promoter: -20; TROY signal inh: -12; TWEAK Fn14 block: -10; KKLEB tox: -8

Results for CCOC(=O)c1nnn(-c2nc(N3CCCC3)nc(N3CCCC3)n2)c1-c1ccccc1 ?
HIF-2a block: 22; CF NFkB block: 4; Peg3 promoter: 37; TROY signal inh: 4; TWEAK Fn14 block: 38; KKLEB tox: -18

What do the screens show for `Cn1c(=O)n(CCc2ccccc2)c(=O)c2c1nc1n2CCCN1CCc1ccccc1`?
HIF-2a block: 8; CF NFkB block: 0; Peg3 promoter: 69*; TROY signal inh: 37; TWEAK Fn14 block: 47; KKLEB tox: -9

What do the screens show for `COc1cc(/C=N/n2cnnc2)ccc1OC(=O)c1cccnc1`?
HIF-2a block: 16; CF NFkB block: 0; Peg3 promoter: 17; TROY signal inh: 42; TWEAK Fn14 block: 4; KKLEB tox: 6

Results for Cc1ccsc1/C=N/NC(=O)Cc1ccc(Cl)cc1 ?
HIF-2a block: -37; CF NFkB block: -3; Peg3 promoter: -11; TROY signal inh: -1; TWEAK Fn14 block: 90*; KKLEB tox: 6

What do the screens show for `CC(c1ccco1)N(C(=O)COc1ccc(Cl)cc1Cl)c1ccccn1` (stereo not given)?
HIF-2a block: -46; CF NFkB block: 7; Peg3 promoter: -120; TROY signal inh: 62*; TWEAK Fn14 block: 84*; KKLEB tox: -16

Results for Cc1cc(N2CCN(c3nc(-c4ccccc4)cs3)CC2)c2ccccc2n1 ?
HIF-2a block: -4; CF NFkB block: 4; Peg3 promoter: 5; TROY signal inh: -28; TWEAK Fn14 block: 66*; KKLEB tox: 4

Results for CC(C)(C)c1ccc(NC(=O)COc2ccc(-n3ccnc3)cc2)cc1 ?
HIF-2a block: 24; CF NFkB block: -11; Peg3 promoter: 32; TROY signal inh: 75*; TWEAK Fn14 block: 93*; KKLEB tox: 5

What do the screens show for `COc1cc(C(=O)NCc2ccccc2Cl)ccc1OCC(=O)N1CCOCC1`?
HIF-2a block: -2; CF NFkB block: 6; Peg3 promoter: -10; TROY signal inh: -7; TWEAK Fn14 block: -4; KKLEB tox: 6

Results for CCOC(=O)C1=C(c2ccccc2)NC(=O)NC1c1cc(Cl)c(O)c(OC)c1 (stereo not given) ?
HIF-2a block: 7; CF NFkB block: 7; Peg3 promoter: 8; TROY signal inh: 3; TWEAK Fn14 block: -37; KKLEB tox: 0

Results for COc1cccc(-c2sc3ccc(OC)cc3c2C#CC(C)(C)O)c1 ?
HIF-2a block: -10; CF NFkB block: 10; Peg3 promoter: 0; TROY signal inh: -5; TWEAK Fn14 block: 5; KKLEB tox: -10

What do the screens show for `c1ccc(-c2cncnc2)cc1`?
HIF-2a block: 10; CF NFkB block: -1; Peg3 promoter: 2; TROY signal inh: -6; TWEAK Fn14 block: -11; KKLEB tox: -26

How did Cc1cccc(C)c1NC(=O)CSc1nnc(-c2ccco2)n1N do in these assays?
HIF-2a block: 0; CF NFkB block: 4; Peg3 promoter: -1; TROY signal inh: 20; TWEAK Fn14 block: -7; KKLEB tox: 1

How did O=C(COC(=O)c1ccccc1-n1cnnn1)c1ccc(F)cc1 do in these assays?
HIF-2a block: -110; CF NFkB block: -21; Peg3 promoter: -157; TROY signal inh: 64*; TWEAK Fn14 block: 53*; KKLEB tox: 13

What do the screens show for `CCCSc1nc(C)c(-c2csc(C(C#N)=C3CCCC3)n2)cc1C#N`?
HIF-2a block: 6; CF NFkB block: -13; Peg3 promoter: 3; TROY signal inh: -10; TWEAK Fn14 block: 64*; KKLEB tox: 0

Results for COc1ccc(N=Cc2c(O)[nH]c3ccccc23)cc1 ?
HIF-2a block: -264; CF NFkB block: 8; Peg3 promoter: -264; TROY signal inh: -44; TWEAK Fn14 block: 29; KKLEB tox: 17

Results for CCOCCCn1c(SCC(=O)Nc2ccccc2)nc2ccccc2c1=O ?
HIF-2a block: -3; CF NFkB block: -20; Peg3 promoter: 10; TROY signal inh: 19; TWEAK Fn14 block: -7; KKLEB tox: 15

Results for O=C1C(Br)=C(c2ccccc2)C(c2ccccc2)=C1c1ccccc1 ?
HIF-2a block: 10; CF NFkB block: 79*; Peg3 promoter: 105*; TROY signal inh: -4; TWEAK Fn14 block: 57*; KKLEB tox: -74*

High-throughput results (PubChem)
